In one test the target is Albumin (Bos taurus) (UniProt P02769). Nature of the test: compounds binding labelled BSA control protein – biochemical, small-molecule microarray, Alexa647 label, 635/667 nm fluorescence, artefact control for SMM control protein annotation, profiling panel (AID 1118).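 Further: score merges 667 nm emission intensity and signal-to-noise per printed compound spot.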 To be noted: BSA-A647 binding, fluorescence 635 nm, higher = more signal.
Test [1] can be described thus: probe aXIP binding to arrayed compounds – biochemical, NeuroSMM set, 635/667 nm fluorescence, primary screen (AID 1119).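 Further: probe is the protein aXip251-270 applied at 1 µg/mL to compound-printed slides; binding of probe to printed compounds measured as 667 nm fluorescence plus signal to noise.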 To be noted: small-molecule microarray, higher = more signal, called active from +8 up or from −8 down.
Test [2] in a line: probe aNOTCH3 binding on compound microarray – biochemical, small-molecule microarray, 635/667 nm fluorescence, primary screen (AID 1120).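 Further: probe is a biotin-tagged antibody raised against NOTCH3 rather than NOTCH3 protein; score merges spot fluorescence near 667 nm with spot signal to noise.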 To be noted: higher = more signal.
A short description of test [3]: probe aNOTCH2 binding on compound microarray – biochemical, small-molecule microarray, 635/667 nm fluorescence, primary screen (AID 1121).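 Further: score merges feature fluorescence read at 667 nm with its signal to noise.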 To be noted: higher = more signal.
Test [4] has as its target Carbonic anhydrase 2 (Homo sapiens) (UniProt P00918). The experiment in a line: compounds binding carbonic anhydrase 2 – biochemical, small-molecule microarray, Alexa647-labelled CAII, profiling panel (AID 1122). To be noted: CAII-A647 binding fluorescence, higher = more signal.
A short description of test [5]: COS7 lysate on small-molecule microarray, probe aHis, 635 nm (AID 1123).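 Further: z-score combines 667nm fluorescence intensity with signal-to-noise per printed compound spot.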 To be noted: COS7 cell lysate, fluorescence, higher = more signal.
A short description of test [6]: probe aLAP1 signal on lysate-treated microarray – cell lysate, small-molecule microarray, COS7 lysate, primary screen (AID 1124).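 Further: lysate comes from COS7 cells expressing LAP1 and is applied at 0.3 µg/mL; score merges spot fluorescence near 667 nm with signal-to-noise over triplicate slides.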 To be noted: probe aLAP1, fluorescence, higher = more signal.
For the next test, the system named is Sam68 (KHDRBS1). Nature of the test: compounds binding KHDRBS1 protein – biochemical, small-molecule microarray, 635 nm fluorescence, primary screen (AID 1125).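 Further: score merges 667 nm channel intensity with signal to noise over triplicate slides.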 To be noted: higher = more signal.
Test [7] deals with Chordin-like protein 2 (CHRDL2). Nature of the test: compounds binding chordin-like 2 – biochemical, small-molecule microarray, 635 nm fluorescence, primary screen (AID 1126).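 Further: printed compound slides probed with Chrdl2 protein at 4 µg/mL for 1 h at 4 C; score merges 667 nm emission intensity with signal to noise over three replicate slides.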 To be noted: fluorescence 635 nm, higher = more signal.
The target of test [8] is Concanavalin-A (Canavalia ensiformis) (UniProt P02866). Nature of the test: compounds binding concanavalin A lectin – biochemical, small-molecule microarray, Alexa647 label, 635 nm, artefact control for SMM control protein annotation, primary screen (AID 1127).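 Further: z combines 667 nm emission intensity with signal-to-noise across three replicate slides.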 To be noted: ConA-A647 binding fluorescence, higher = more signal.
Test [9] in a line: compounds binding Alexa647 anti-His antibody – biochemical, small-molecule microarray, 635 nm fluorescence, artefact control for SMM control protein annotation, primary screen (AID 1128).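 Further: score merges feature fluorescence with signal-to-noise for each printed compound spot.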 To be noted: higher = more signal.
Test [10] deals with Human papillomavirus type 1a E7 protein (residues 1-88). The experiment in a line: HPV1a E7 small-molecule binders, primary screen, biochemical, small-molecule microarray, residues 1-88, 635 nm (AID 1129). To be noted: small-molecule microarray binding, fluorescence 635 nm; higher = more signal.
Test [11] addresses Focal adhesion kinase 1 (Homo sapiens) (UniProt Q05397). Nature of the test: PTK2 protein binding on printed compound slides – biochemical, small-molecule microarray, 635/667 nm fluorescence, BSA, DTT, primary screen (AID 1130).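 Further: composite of spot emission at 667 nm and signal to noise over triplicate slides.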 To be noted: 635 nm fluorescence, higher = more signal.
The subject of test [12] is Fibrinogen (Alexa647-labelled). The experiment in a line: Alexa647-fibrinogen binding to printed small molecules – biochemical, small-molecule microarray, 635/667 nm fluorescence, artefact control for SMM control-protein annotation, profiling panel (AID 1131).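 Further: z-score merges 667 nm fluorescence with per-spot signal-to-noise over triplicate slides.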 To be noted: fibrinogen-A647 binding fluorescence, higher = more signal.
The target of test [13] is Follistatin (Homo sapiens) (UniProt P19883). Nature of the test: FST protein binding to printed compounds – biochemical, small-molecule microarray, 635/667 nm fluorescence, primary screen (AID 1132). To be noted: 635 nm fluorescence, higher = more signal.
Test [14] deals with Fibroblast growth factor 2 (Homo sapiens) (UniProt P09038). The experiment in a line: basic fibroblast growth factor binding to printed compounds – biochemical, small-molecule microarray, 635/667 nm fluorescence, primary screen (AID 1133). To be noted: FGF2, fluorescence 635/667, higher = more signal.
Test [15] is described as follows: JC-1 mitochondrial potential readout, lung cancer cells – cell-based, A549, JC-1 fluorescence, basal, 24 h, 100 nL, profiling panel (AID 1138).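 Further: A549 lung adenocarcinoma cells under basal conditions with no added stimulus; test concentration not given here.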 To be noted: higher = more signal.
The subject of a further test is Lefty1. Nature of the test: Lefty1 protein binding to printed compounds – biochemical, small-molecule microarray, 635/667 nm fluorescence, primary screen (AID 1139). To be noted: fluorescence 635/667, higher = more signal.
The test system of test [16] is wheat germ agglutinin (Triticum aestivum), Alexa647-labelled. The experiment in a line: Alexa647-WGA lectin binding to printed small molecules – biochemical, small-molecule microarray, 635/667 nm fluorescence, artefact control for SMM control-protein annotation, profiling panel (AID 1140).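 Further: score merges 667 nm feature emission with signal to noise over triplicate slides.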 To be noted: WGA-A647 binding, 635 nm fluorescence, higher = more signal.
Test [17] addresses Luciferin 4-monooxygenase (Photinus pyralis) (UniProt P08659). The experiment in a line: inhibition of purified Photinus pyralis luciferase – biochemical, luminescence, purified enzyme, 2006 set, primary screen (AID 1141).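 Further: cell-free assay with purified firefly luciferase at 100 ng per well in PBS; test concentration not given here.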 To be noted: purified firefly luciferase, SteadyGlo luminescence, 30 min; higher = more signal, called active from +8 up or from −8 down.

Each structure is given as a SMILES string. Calls of active or inactive are those of the source.

Among the data in PubChem BioAssay are composite z-score, composite Z-score and z-score values, retold here.

Chain of Concanavalin-A (Canavalia ensiformis) (P02866 whole entry, looked up): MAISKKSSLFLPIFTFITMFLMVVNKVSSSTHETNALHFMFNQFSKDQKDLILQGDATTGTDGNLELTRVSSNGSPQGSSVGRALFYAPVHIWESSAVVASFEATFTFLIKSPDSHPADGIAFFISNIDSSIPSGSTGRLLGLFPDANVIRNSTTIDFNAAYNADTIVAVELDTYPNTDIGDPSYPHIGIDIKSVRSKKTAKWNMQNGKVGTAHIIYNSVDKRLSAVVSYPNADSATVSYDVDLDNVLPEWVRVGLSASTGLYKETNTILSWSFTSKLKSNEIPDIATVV
Chain of Fibroblast growth factor 2 (Homo sapiens) (P09038 whole entry, looked up): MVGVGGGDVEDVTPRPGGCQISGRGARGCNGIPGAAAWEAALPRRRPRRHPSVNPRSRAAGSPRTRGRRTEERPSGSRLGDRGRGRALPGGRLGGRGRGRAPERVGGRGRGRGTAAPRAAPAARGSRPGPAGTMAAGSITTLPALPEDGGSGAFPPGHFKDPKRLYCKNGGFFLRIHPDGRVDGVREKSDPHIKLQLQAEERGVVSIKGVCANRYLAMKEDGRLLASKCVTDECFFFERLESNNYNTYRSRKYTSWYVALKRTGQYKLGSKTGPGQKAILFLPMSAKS
Chain of Focal adhesion kinase 1 (Homo sapiens) (Q05397 whole entry, looked up): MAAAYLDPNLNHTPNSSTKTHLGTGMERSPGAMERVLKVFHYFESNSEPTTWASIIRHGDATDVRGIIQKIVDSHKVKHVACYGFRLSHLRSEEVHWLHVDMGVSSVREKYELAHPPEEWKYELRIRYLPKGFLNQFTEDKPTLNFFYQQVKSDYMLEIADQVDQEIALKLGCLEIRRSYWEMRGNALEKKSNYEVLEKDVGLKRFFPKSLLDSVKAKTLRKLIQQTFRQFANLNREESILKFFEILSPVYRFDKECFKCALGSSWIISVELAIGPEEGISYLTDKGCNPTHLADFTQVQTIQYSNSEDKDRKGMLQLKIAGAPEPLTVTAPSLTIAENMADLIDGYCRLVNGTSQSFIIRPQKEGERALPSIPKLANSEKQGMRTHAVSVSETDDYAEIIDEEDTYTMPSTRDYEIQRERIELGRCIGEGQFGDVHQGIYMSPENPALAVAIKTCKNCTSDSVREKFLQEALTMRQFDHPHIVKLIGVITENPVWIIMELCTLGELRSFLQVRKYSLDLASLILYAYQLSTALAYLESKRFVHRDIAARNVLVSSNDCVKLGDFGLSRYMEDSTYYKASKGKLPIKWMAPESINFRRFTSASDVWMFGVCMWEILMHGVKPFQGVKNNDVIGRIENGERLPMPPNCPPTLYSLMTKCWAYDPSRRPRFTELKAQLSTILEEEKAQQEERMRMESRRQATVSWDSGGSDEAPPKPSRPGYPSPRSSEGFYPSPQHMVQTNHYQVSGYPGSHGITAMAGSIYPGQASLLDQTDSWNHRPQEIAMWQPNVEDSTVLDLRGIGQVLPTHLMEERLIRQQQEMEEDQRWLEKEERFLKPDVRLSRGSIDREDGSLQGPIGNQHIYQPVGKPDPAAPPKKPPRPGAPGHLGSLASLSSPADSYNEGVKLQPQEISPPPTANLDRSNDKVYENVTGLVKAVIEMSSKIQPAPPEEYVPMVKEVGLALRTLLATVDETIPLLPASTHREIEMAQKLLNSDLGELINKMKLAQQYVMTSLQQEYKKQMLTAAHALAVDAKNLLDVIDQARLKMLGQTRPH
Chain of Follistatin (Homo sapiens) (P19883 whole entry, looked up): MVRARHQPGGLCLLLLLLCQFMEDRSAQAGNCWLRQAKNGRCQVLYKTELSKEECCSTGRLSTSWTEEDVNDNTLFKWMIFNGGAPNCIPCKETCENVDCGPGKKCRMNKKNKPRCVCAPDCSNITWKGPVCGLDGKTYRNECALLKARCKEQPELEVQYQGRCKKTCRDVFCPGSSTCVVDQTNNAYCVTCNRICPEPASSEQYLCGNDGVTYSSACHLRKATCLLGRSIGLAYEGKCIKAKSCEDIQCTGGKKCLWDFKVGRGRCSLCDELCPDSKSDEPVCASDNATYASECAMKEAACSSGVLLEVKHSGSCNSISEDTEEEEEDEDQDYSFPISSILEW
Chain of Luciferin 4-monooxygenase (Photinus pyralis) (P08659 whole entry, looked up): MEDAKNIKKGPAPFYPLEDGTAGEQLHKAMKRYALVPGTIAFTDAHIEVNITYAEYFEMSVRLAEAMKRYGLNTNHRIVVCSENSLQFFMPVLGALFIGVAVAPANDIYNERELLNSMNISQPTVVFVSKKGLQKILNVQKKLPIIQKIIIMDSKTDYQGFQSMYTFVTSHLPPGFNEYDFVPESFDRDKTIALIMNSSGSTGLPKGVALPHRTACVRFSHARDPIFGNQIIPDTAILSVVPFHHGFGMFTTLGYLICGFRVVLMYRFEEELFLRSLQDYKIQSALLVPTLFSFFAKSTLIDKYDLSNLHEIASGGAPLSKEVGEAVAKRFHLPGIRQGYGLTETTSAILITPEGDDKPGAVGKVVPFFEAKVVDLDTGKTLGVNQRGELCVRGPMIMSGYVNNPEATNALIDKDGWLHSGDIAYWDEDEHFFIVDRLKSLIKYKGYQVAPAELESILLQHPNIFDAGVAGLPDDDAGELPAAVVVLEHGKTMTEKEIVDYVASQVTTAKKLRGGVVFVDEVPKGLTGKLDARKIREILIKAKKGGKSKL
Chain of Albumin (Bos taurus) (P02769 whole entry, looked up): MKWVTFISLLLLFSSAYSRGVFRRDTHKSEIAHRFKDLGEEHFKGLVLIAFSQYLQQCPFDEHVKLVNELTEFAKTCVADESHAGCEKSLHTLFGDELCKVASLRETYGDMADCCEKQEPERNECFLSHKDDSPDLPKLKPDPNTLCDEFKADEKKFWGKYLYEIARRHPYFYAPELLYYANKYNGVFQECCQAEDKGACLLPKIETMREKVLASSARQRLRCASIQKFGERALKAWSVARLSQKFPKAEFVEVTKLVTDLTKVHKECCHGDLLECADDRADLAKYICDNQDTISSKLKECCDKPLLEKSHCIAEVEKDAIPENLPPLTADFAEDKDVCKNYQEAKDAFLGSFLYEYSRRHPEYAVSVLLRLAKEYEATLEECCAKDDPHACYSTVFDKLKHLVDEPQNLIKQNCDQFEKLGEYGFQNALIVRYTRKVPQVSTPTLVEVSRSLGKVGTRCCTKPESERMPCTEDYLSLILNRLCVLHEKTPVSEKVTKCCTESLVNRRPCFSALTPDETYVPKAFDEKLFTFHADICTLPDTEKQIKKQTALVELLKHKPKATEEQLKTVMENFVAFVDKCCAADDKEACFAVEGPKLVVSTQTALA

`C[C@]1(C(=O)NCC(F)(F)F)c2ccccc2C(=O)N(Cc2ccccc2)[C@H]1c1ccc(CO)cc1`: the composite z-score is -1.14 with Albumin (Bos taurus); -0.221 in [2]; -0.123 in [3]; 0.448 in [4]; -0.145 in test [5]; 0.498 in [6]. For the same compound, the composite z-score in the test with Sam68 (KHDRBS1) was -1.22; in test [7] it was -1.7; in test [8] it was 0.0038; in [9] it was 1.09; in [10] it was -0.634; in test [11] it was -0.712. Moreover, the composite z-score in [12] was -1.32; in test [13], -0.684; in test [14] it was -1.02; with Lefty1, -1.25; in test [16], -0.68. Further, the composite Z-score in [1] was -0.222 (inactive). For the same compound, the figures for the z-score in test [15] and in [17] were -0.0626 and 0.857 (inactive), respectively.

Consider `COc1cc(NN2C(C(O)c3ccccc3)C=CC3C(=O)N(C)C(=O)C32)cc(OC)c1OC` (stereo not given), for which the composite z-score is 0.566 in the test with Albumin (Bos taurus); 0.12 in [2]; -0.0817 in [3]; 0.781 in [4]; 1.73 in test [5]; 0.481 in test [6]. In addition, the composite z-score with Sam68 (KHDRBS1) is 1.3; in test [7] it was -0.179; in test [8], 0.659; in test [9], 0.981; in test [10], 1.19; in [11], 0.681. Moreover, the composite z-score in test [12] is 0.959; in test [13], 0.756; in [14] it was 0.216; in the test with Lefty1 it was 0.229; in [16] it was 1.23. For the same compound, in [1], the composite Z-score is 1.13 (inactive). The z-score in test [15] was -0.109; in test [17] it was -1.69 (inactive).

Regarding `COc1ccc(C#Cc2ccc3c(c2)[C@]2(C(=O)N3)[C@H](C(=O)N3CCCCCCC3)[C@H]3C(=O)O[C@H](c4ccccc4)[C@H](c4ccccc4)N3[C@@H]2c2ccc(O)cc2)cc1`, the composite z-score with Albumin (Bos taurus) turned out to be 0.796; in test [2], 0.888; in test [3], 0.0488; in test [4], 0.594; in [5], 2.9; in test [6], 1.25. Also, the composite z-score is 1.3 in the test with Sam68 (KHDRBS1); 0.573 in test [7]; 0.977 in test [8]; 1.21 in [9]; 1.21 in test [10]; 0.127 in [11]. For the same compound, the composite z-score in test [12] came out at 0.729; in test [13], 1.31; in [14] it was 0.709; in the test on Lefty1, 0.942; in test [16], 0.983. The composite Z-score in test [1] was 4.74 (inactive). Besides, the z-score in test [15] is -0.316; in test [17] it was 0.103 (inactive).

On to `NCCCCCNC(=O)[C@H]1C[C@H]2C(=O)N[C@@H](Cc3ccccc3)C(=O)N2[C@H]1c1ccc(O)cc1`, for which the composite z-score was 0.819 with Albumin (Bos taurus); 0.248 in test [2]; 0.197 in test [3]; 0.487 in test [4]; 1.23 in test [5]; 1.23 in test [6]. Further, the composite z-score was 1.28 in the test on Sam68 (KHDRBS1); 0.518 in test [7]; 1.08 in [8]; 1.61 in test [9]; 0.756 in test [10]; -0.506 in [11]. Further, the composite z-score came out at 0.94 in test [12]; 1.4 in [13]; 0.169 in test [14]; 0.765 with Lefty1; 0.81 in [16]. Also, the composite Z-score in test [1] is 0.491 (inactive). In addition, the z-score in [15] is -0.421; in test [17], -1.35 (inactive).

As to `CCOC(=O)C1=C[C@@H](C(C)(C)C)N(S(=O)(=O)c2ccc(C)cc2)[C@H]1c1cccc(Cl)c1`, the composite z-score in the test with Albumin (Bos taurus) was 0.91; in test [2] it was 0.0311; in test [3], -0.037; in [4], 0.232; in test [5], 1.15; in [6], 0.596. The composite z-score in the test on Sam68 (KHDRBS1) came to 1.3; in test [7], 0.0761; in test [8], 1.11; in test [9], 1.07; in test [10], 1.22; in [11], 2.77. The composite z-score in test [12] was found to be 0.862; in test [13], 0.677; in [14], 0.556; with Lefty1, 1.26; in [16], 1.01. Further, the composite Z-score in [1] is -0.244 (inactive). In addition, the z-score in test [15] is 2.42; in test [17], 1.24 (inactive).
